About 780 (0.94%) of roughly 83,000 compounds were called active. Many of the other results were omitted from the sample, so actives are more common in it than they were. A number with no mark means an inactive call.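 Rule for the calls: active = mean inhibition of at least 50% with a set share of replicates also reaching that level; inconclusive = no clear call, values can overlap the other calls; inactive = the rest.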

The source of these data is PubChem BioAssay AID1053188 (Broad Institute, 2014).

This test is described as follows: CD40 pathway blockade in BL2 B cells – cell-based, luciferase reporter, single point, primary screen (AID 1053188).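 Note: 0% = neutral control wells and 100% = IKK inhibitor VII at 50 µM.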 The note with it: BL2 NF-kB luciferase reporter, CD40L-induced, 4 h, active compounds read high; at 10 µM unless noted.
In the case of `CCC(C)N(C(=O)COC(=O)c1nc(Cl)ccc1Cl)C1CCS(=O)(=O)C1` (centres undefined), the inhibition is 3.49%.
The same measure for `Cc1cccc(-c2ccc(C3[C@@H]4CN(C(=O)Nc5ccc(C(F)(F)F)cc5)C[C@H]3N4)cc2)c1` (some centres undefined): 55.5% (active).
With `C/C=C/c1ccc(OCC(O)CN2CCCCCCC2)c(OC)c1` (centres undefined), the inhibition was 0.219%.
Turning to `COc1ccc(C(=O)Nc2cc(C)ccc2NC(=O)COc2ccccc2)cc1`, the inhibition is -29.7%.
The same measure for `O=C(COC(=O)c1ccc(F)cc1)Nc1ccc2c(c1)OCO2`: -50.8%; for `O=C(CSc1nnc(-c2ccc([N+](=O)[O-])cc2)o1)Nc1ccccn1`: -47.6%.
`CC(C)C#Cc1ccc([C@@H]2[C@@H](C#N)N(C(=O)C3CC3)[C@@H]2CO)cc1`: the inhibition was 3.05% [at 25 µM].
The same measure for `CN(C)CCNC(=O)c1ccc(Cl)c2cc3ccccc3nc12`: 80.1% (active); for `CC(OC(=O)CNC(=O)c1ccc(Cl)c([N+](=O)[O-])c1)C(=O)NCc1ccco1` (centres undefined): 21.2%; for `COc1ccc(S(=O)(=O)NCCc2c[nH]c3ccccc23)cc1OC`: 6.21%.
The same measure for `N#C[C@@H]1[C@H](c2ccc(C#CC3CCCCC3)cc2)[C@@H](CO)N1S(=O)(=O)c1ccccc1`: 51.3% (active).
The same measure for `COc1ccc(C(=O)Nc2ccccc2C(=O)N/N=C/c2ccccc2OC)cc1`: 53.7% (active).
Regarding `CCCNC(=O)C1CC(=O)N(c2ccc(OCc3ccccc3)cc2)C1` (centres undefined), the inhibition is -7.3%.
The same measure for `COc1ccccc1C(=O)NC(CCSC)C(=O)N1CCN(C(C)=O)CC1` (centres undefined): 7.42%; for `COc1ccccc1C(=O)NC(=O)COC(=O)C1CC1`: -63%; for `CCCC#Cc1ccc([C@@H]2[C@@H](C#N)N(C(=O)C3CCCC3)[C@@H]2CO)cc1`: 4.81%.
As to `O=C(COC(=O)Cc1ccc([N+](=O)[O-])cc1)NC1CCCCCC1`, the inhibition is 2.86%.
The result for `O=C(CCC(=O)c1cccs1)NC1CCCCCC1` reads -60%; that for `Cc1ccc(S(=O)(=O)NCCC(=O)NNC(=O)C2COc3ccccc3O2)cc1` (centres undefined), -6.13%; that for `COCCCN(C(=O)CSCc1ccc(C)cc1)c1c(N)n(Cc2ccccc2)c(=O)[nH]c1=O`, 10%.
The result for `Cc1ccc(/C=C/C(=O)OCC(=O)NCc2ccc(Cl)cc2)o1` reads 50.7% (active); that for `OCCN1CCN(CCO)C1=S`, 4.32%; that for `Cc1nnc2sc(-c3ccco3)nn12`, 4.37%.
The same measure for `CC(=O)Nc1cccc(C(=O)OCC(=O)NCc2cc(C)c(O)c(C)c2)c1`: -53.4%; for `CCCNC(=O)c1ccc(Cl)c(Cl)c1`: 0.458%.
`O=C(C1CCOCC1)N1CC(=O)N2[C@H](CO)[C@@H](c3ccc(C#CC4CCCC4)cc3)[C@H]2C1`: the inhibition is -2.24%.
The result for `CC(=O)Nc1ccc(-c2csc(NC(=O)Nc3ccccc3)n2)cc1` reads -27.4%; that for `COc1ccccc1CNC(=O)COC(=O)CNS(=O)(=O)c1ccc(NC(C)=O)cc1`, 5.75%; that for `CSc1ncccc1C(=O)NC1CCCCCC1`, 3.02%.
The result for `CC(C)NC(=O)N1[C@H](C#N)[C@H](c2ccc(C#CC3CCCCC3)cc2)[C@H]1CO` reads 52.1% (active); that for `CCNC(=O)C1(C)CCCN1C(=O)c1ccc(N(C)C)cc1` (centres undefined), -1.06%.
The result for `N#C[C@H]1[C@H](c2ccc(C#Cc3ccc(F)cc3)cc2)[C@@H](CO)N1C(=O)C1CCCC1` reads 58.9% (active).
As to `CN1C(=O)c2cc(NS(=O)(=O)CC(F)(F)F)ccc2OC[C@H]2O[C@@H](CC(=O)NCc3ccc(Cl)c(Cl)c3)CC[C@@H]21`, the inhibition is -2.48% [at 25 µM].
The result for `O=C(Nc1ccc2c(c1)OCCO2)c1ccncc1` reads -42.5%.
For the molecule `CCOc1ccc(S(=O)(=O)N2CCC(C(=O)OCc3ccc(OC)cc3)CC2)cc1`, the inhibition was 0.411%.
The result for `Cn1c(-c2ccco2)nc2cc3ccccc3cc21` reads 50.6% (active); that for `COCCNC(=O)CSc1nc(N)c(NC(=O)c2ccco2)c(=O)[nH]1`, 6.02%.
For the molecule `O=[N+]([O-])c1cccc(C2=NCCS2)c1`, the inhibition was 9.1%.
The same measure for `NC(c1csc(NC(=O)Nc2cccc(C(F)(F)F)c2)n1)C1CCCCC1` (centres undefined): 76.7% (active).
In the case of `Cc1cccn2c(CNCC(C)Oc3cccnc3)c(C(=O)N3CCOCC3)nc12` (centres undefined), the inhibition is 9.25%.
Consider `Cc1ccc2cccc([N+](=O)[O-])c2n1`, for which the inhibition was -0.702%.
The same measure for `CC(=O)c1c(C)[nH]c(C(=O)OCC(=O)Nc2c(C)n(C)n(-c3ccccc3)c2=O)c1C`: 6.04%.
The same measure for `COc1ccc(-c2ccc(C3[C@@H]4CN(S(=O)(=O)c5cn(C)cn5)C[C@H]3N4)cc2)cc1` (some centres undefined): -4.84%.
For the molecule `CC(C)c1nc(-c2ccccn2)no1`, the inhibition was -17.2%.
With `CC1CCCN(C(=O)c2cc(-c3ccco3)nc3ccccc23)C1` (centres undefined), the inhibition is -1.36%.
Regarding `Cc1ccsc1C(=O)OCC(=O)c1cc2ccccc2o1`, the inhibition was -95.3%.
For `Cc1cccc(CN2CCN(Cc3cnn(-c4ccccc4F)c3)CC2CCO)n1` (centres undefined), the inhibition is -1.95%.
The same measure for `COC(=O)Cc1c(-c2[nH]c3ccccc3c2CC(=O)OC)[nH]c2ccccc12`: -13.2%; for `O=C(CCCCCCCC(=O)N1CCCCC1)N1CCCCC1`: -9.37%; for `O=C(O)C(c1cccs1)C1(O)CCCCC1` (centres undefined): 6.28%.
The same measure for `CC(=O)Nc1cccc(C(=O)OCC(=O)c2ccc3c(c2)OCO3)c1`: 90.8% (active).
In the case of `COc1ccccc1C(=O)NC(CCSC)C(=O)NNC(=O)c1ccccc1C` (centres undefined), the inhibition was 0.904%.
The same measure for `O=C1COc2c1ccc(O)c2O`: 12.2%; for `CC1(C(=O)O)CCCN(C(=O)/C=C/c2ccccc2)C1` (centres undefined): 4.26%.
